Hits are enriched below; roughly 4% of the tested compounds scored in any of these assays.
RecA intein inh: Mtb RecA intein splicing inhibition; P9WHJ3; cell-free RecA intein splicing, fluorescence; inhibition, % (concentration not given with the values); 0.75% of 290,000 active; AID 2221; in the data active = inhibition above about 30%;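 also: 0% = vehicle wells and 100% = reference inhibitor control wells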
Mtb betalactam: beta-lactam sensitization of Mtb H37Rv; inhibition, % at 25 µM; AID 434955; M. tuberculosis H37Rv growth with meropenem, percent inhibition; 0.27% of 330,000 active; call rule not given here;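 also: growth measured after seven days incubation then overnight dye step; 0% = bacteria only wells and 100% = bacteria with antibiotic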
Rv3671c inh: inhibitors of M. tuberculosis serine protease Rv3671c. inhibition, % at 5.96 µM. 0.048% of 320,000 active. AID 2606; in the data active = inhibition above about 38%;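 also: extracellular domain of Rv3671c used as enzyme; 0% = enzyme with DMSO and 100% = no enzyme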
UGM FP inh: inhibitors of M. tuberculosis UDP-galactopyranose mutase | inhibition, % at 10 µM | AID 504406 | P9WIQ1 | purified UGM, fluorescence polarization probe displacement | 0.06% of 320,000 active; in the data active = inhibition above about 10%, passing the limit was not always enough
Target sequence (P9WIQ1 whole entry, looked up): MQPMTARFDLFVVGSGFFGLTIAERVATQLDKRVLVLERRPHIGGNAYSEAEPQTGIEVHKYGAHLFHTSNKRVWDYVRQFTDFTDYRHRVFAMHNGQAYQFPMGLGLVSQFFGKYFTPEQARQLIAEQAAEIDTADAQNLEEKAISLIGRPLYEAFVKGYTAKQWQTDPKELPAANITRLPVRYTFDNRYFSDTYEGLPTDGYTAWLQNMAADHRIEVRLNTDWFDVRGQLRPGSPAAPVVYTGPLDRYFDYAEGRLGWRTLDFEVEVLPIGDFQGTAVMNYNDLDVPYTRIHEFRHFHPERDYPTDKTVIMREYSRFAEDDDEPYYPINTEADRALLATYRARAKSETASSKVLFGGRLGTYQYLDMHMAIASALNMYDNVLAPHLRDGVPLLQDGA
FBA Mtb inh: Mtb fructose-bisphosphate aldolase inhibition; 2.3% of 360,000 active; AID 588726; purified M. tuberculosis FBA, fluorescence read-out; inhibition, % at 1 µM; in the data active = inhibition above about 27%;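 also: 0% = vehicle and 100% = reference inhibitor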
GDH-TPI inh: counter-screen for M. tuberculosis FBA inhibitors: GDH-TPI coupled enzymes | GDH-TPI coupled enzyme counterscreen, NADH absorbance | inhibition, % at 4.8 µM | 1.2% of 360,000 active | AID 588335; in the data active = inhibition above about 30%;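 also: 0% = DMSO wells and 100% = wells lacking the enzyme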
* marks the source's active call; other numbers are inactive results; i = inactive; nt = no result shown; + = active, no number.

SMILES	RecA intein inh	Mtb betalactam	Rv3671c inh	UGM FP inh	FBA Mtb inh	GDH-TPI inh
Nc1ccc(C(=O)Nc2ccc3nc(-c4cccnc4)[nH]c3c2)cc1	0	-2	11	0	-4	37*
Cc1c(NC(=O)c2ccc(=O)oc2)c(=O)n(-c2ccccc2)n1C	-4	-5	-3	0	-1	33*
O=C(Nc1ccccc1)c1n[nH]c(Cn2cncn2)n1	1	-5	-3	-1	0	-4
COc1cc(/C=C/C(=O)Nc2ccc(C(C)=O)cc2)cc(OC)c1OC	-4	0	-9	-3	1	45*
CC[C@@]1(C(=O)OC)N[C@H](CN(C)S(=O)(=O)c2ccc(C(F)(F)F)cc2)[C@@H]2C(=O)N(C)C(=O)[C@@H]21	nt	3	-5	nt	0	-3
C(=N\n1cnnc1)/c1cccn1-c1ccccc1	-1	-5	-4	-1	-4	32*
CCCc1[nH]nc2c1C(c1cc(OC)ccc1F)C(C#N)=C(N)O2 (stereo unspecified)	30	-8	4	-2	2	-8
COc1ccc(-c2ccc(=O)n(Cc3ccccc3)n2)cc1	5	-1	0	1	3	-3
CC(=C/c1ccccc1)/C=N/NC(=O)c1cnccn1	1	-11	3	0	-2	43*
Cc1ccc(S(=O)(=O)NNC(=O)c2ccc3ccccc3n2)cc1	3	-2	-3	3	-2	0
CCOC(=O)c1c(NC(=O)CSc2nnc(-c3c[nH]c4ccccc34)n2C)sc2c1CCCC2	0	-2	0	-2	2	-3
COc1ccc(C2CC(c3ccccc3F)=NN2c2ccc(S(N)(=O)=O)cc2)cc1 (stereo unspecified)	nt	nt	nt	nt	156*	-9
COc1ccc2cc3cc(C(=O)NCCN4CCc5ccccc5C4)oc3nc2c1	nt	2	-8	1	188*	38*
CCN(CC)CCCn1c2c(c(SCC(=O)Nc3nc4ccccc4s3)nc1=O)CCC2	3	-10	0	0	5	4
CNc1cncc(-c2ccc(S(C)(=O)=O)cc2)n1	nt	nt	nt	nt	171*	16
COc1ccc(C2(C)NC(=O)N(CC(=O)NC3CC3)C2=O)cc1 (stereo unspecified)	nt	-5	3	-3	0	3
C=CCn1c(N)c(C(=O)OC(C)CC)c2nc3ccccc3nc21 (stereo unspecified)	-77	nt	nt	nt	167*	20
Cc1[nH]n(-c2ccccc2)c(=O)c1C(c1ccccc1[N+](=O)[O-])C(C#N)C#N (stereo unspecified)	64*	-5	-28	1	0	2
O=C(N/N=C/C(Cl)=C/c1ccccc1)c1cnccn1	2	19	4	1	-6	86*
CC(C)(C)C(=O)CSc1nc(N)cc(=O)[nH]1	6	-4	2	0	2	35*
Cc1nn(C)cc1S(=O)(=O)NCc1ccccc1Cl	-1	-12	-2	1	-1	-5
Cc1ccc(S(=O)(=O)N2CCOCC2)cc1NC(=O)COC(=O)CCC(=O)c1ccc(F)cc1	nt	nt	nt	nt	1	2
Oc1ccc(/C=N/NC(=S)Nc2cccnc2)cc1O	-7	4	0	0	-4	34*
Cc1ccc(OCCCC(=O)NC2CCCCC2)cc1	0	1	-4	2	9	6
CCc1cc(=O)n2[nH]c(C)c(-c3ccccc3OC)c2n1	0	-1	-2	-2	6	5
SMILES	RecA intein inh	Mtb betalactam	Rv3671c inh	UGM FP inh	FBA Mtb inh	GDH-TPI inh
Cc1ccc2c(c1)N(C(=O)CCC(=O)N1CCC(C(N)=O)CC1)CC(C)O2 (stereo unspecified)	0	-8	5	1	3	4
CC12CCC(C(=O)Nc3c(Cl)cccc3Cl)(C(Br)C1=O)C2(C)C (stereo unspecified)	-3	-7	1	0	-2	7
Cc1nc(NC(=O)c2oc3ccccc3c2C)sc1C(=O)N(C)C	0	5	-3	2	-1	32*
COc1cc(/C=N/NC(=O)c2cccc(NC(=O)c3ccccc3C)c2)ccc1O	-1	-6	5	-4	-1	16
COCCCn1c(N)c(C(=O)OCCOC)c2nc3ccccc3nc21	-1	-11	-17	2	+	14
COc1cccc(-c2cc3c(=O)n(-c4ccccc4)c(=S)[nH]c3s2)c1	0	-8	1	1	4	38*
CSc1nncn1/N=C/c1ccc2c(c1)OCO2	-2	6	-9	0	1	35*
COc1ccc(C(C(=O)NC2CCCCC2)N(C(=O)CCl)c2ccc(C)cc2)cc1 (stereo unspecified)	-3	7	-1	3	-2	12
NC(=O)c1nn(-c2ccccc2)nc1N	-1	0	2	1	+	5
CNC(=O)c1[nH]nc2c1CCc1ccccc1-2	1	5	-10	2	4	5
Cc1noc(NS(=O)(=O)c2ccc(NC(=O)c3ccccc3NS(=O)(=O)c3ccc(F)cc3)cc2)c1C	nt	5	4	3	12	3
O=C(O)c1cccc(N2C(=O)c3ccc(Oc4ccc(Cl)cc4)cc3C2=O)c1	6	-1	-7	-3	3	-3
C(=N\Nc1ccc2nncn2n1)/c1ccco1	-4	-2	12	-1	0	18
CNc1cccc(-c2ccc(C(=O)N3CCOCC3)cc2)n1	nt	nt	nt	nt	10	15
O=C(CCl)N=c1sccn1Cc1ccc(Cl)cc1Cl	44*	100	2	0	-1	-4
COc1ccc(/C=C/c2nc3ccccc3n2C)cc1	4	22	3	-3	7	65*
O=C(NN=Cc1ccc(N(CCCl)CCCl)cc1)c1cccnc1	nt	nt	nt	nt	-1	38*
CN(C)S(=O)(=O)c1cccc(NC(=O)C2Cc3ccccc3CN2C(=O)c2ccco2)c1 (stereo unspecified)	6	-11	-11	1	2	-1
COc1ccccc1N(CC(=O)NCc1ccccc1C)S(=O)(=O)c1ccc(C)cc1	1	1	-5	-1	1	2
Cc1cccc(Nc2nc(N)c([N+](=O)[O-])c(N3CCN(C)CC3)n2)c1	3	5	1	-1	-2	33*
Cc1cc(O)c(-c2cc(C(=O)Nc3sc4c(c3C(=O)NCc3ccco3)CCC4)[nH]n2)cc1C	-2	-11	-22	5	2	34*
Cc1ccccc1CN(C)Cc1cc(=O)oc2c(C)c(C)ccc12	15	2	2	-1	0	3
CCN(CC)c1c(C)nc2ccc(C(=O)N3CCN(C(=O)c4ccco4)CC3)cn12	nt	nt	nt	nt	0	5
O=C(COc1cc2oc(=O)c3c(c2cc1Cl)CCC3)Nc1cccnc1	-2	-4	-13	-1	2	8
O=c1c2c(nc3c(-c4cccc5ccccc45)c[nH]n13)CCC2	0	71	-6	-1	129*	5
COCCN1C=C(C(=O)OC)C(c2ccc3c(c2)OCO3)C(C(=O)OC)=C1	-13	1	-1	2	14	12
Cc1ccccc1C(=O)Nc1cccc(NC(=O)c2ccc(-c3ccc(Br)cc3)o2)c1	3	86	-5	3	-2	34*
COc1ccc(-c2nc(C#N)c(NCCCn3ccnc3)o2)cc1OC	-1	-17	5	3	+	12
CN(C)S(=O)(=O)c1cccc(NC(=O)COC(=O)/C=C/c2ccc(Br)o2)c1	2	15	-11	-1	0	39*
